Assay outcomes deposited in PubChem by several laboratories.
Bead autofluor: compound fluorescence in toxin protease inhibitor counterscreen | compound autofluorescence counterscreen, microsphere flow cytometry; active compounds read high | fluorescence intensity (concentration not given with the values) | 360,000 tested, 3.1% active; in the data active = fluorescence intensity above about 16000; inconclusive = no clear call, values can overlap the other calls
Mtb FBA inh: inhibits M. tuberculosis FBA enzyme | purified M. tuberculosis FBA, fluorescence read-out | inhibition, % at 1 µM | 360,000 tested, 2.3% active | AID 588726
Target sequence (P9WQA3 whole entry, looked up): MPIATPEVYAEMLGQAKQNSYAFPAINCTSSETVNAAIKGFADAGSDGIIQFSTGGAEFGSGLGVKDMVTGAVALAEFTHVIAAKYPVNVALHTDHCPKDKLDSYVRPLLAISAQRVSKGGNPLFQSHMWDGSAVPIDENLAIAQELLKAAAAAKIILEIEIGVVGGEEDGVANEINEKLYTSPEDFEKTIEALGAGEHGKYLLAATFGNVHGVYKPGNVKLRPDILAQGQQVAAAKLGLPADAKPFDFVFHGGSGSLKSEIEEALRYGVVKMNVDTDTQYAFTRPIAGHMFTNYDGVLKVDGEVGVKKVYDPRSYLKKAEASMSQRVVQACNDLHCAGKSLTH
GDH-TPI counter-1: counter-screen for M. tuberculosis FBA inhibitors: GDH-TPI coupled enzymes | AID 588335 | GDH-TPI coupled enzyme counterscreen, NADH absorbance | 360,000 tested, 1.2% active | inhibition, % at 4.8 µM; in the data active = inhibition above about 30%
Anthrax LF inh2: blocks Bacillus anthracis lethal factor protease; multiplex microsphere protease cleavage assay, LF; inhibition, % at 10 µM; 360,000 tested, 0.12% active; AID 588501; in the data active = inhibition above about 30%; inconclusive = no clear call, values can overlap the other calls
BoNT F protease: BoNT F light chain protease inhibition; Multiplex microsphere protease cleavage assay, flow cytometry; inhibition, % at 10 µM; 360,000 tested, 0.22% active; in the data active = inhibition above about 35%, passing the limit was not always enough; inconclusive = no clear call, values can overlap the other calls
BoNT-A LC inh2: blocks Botulinum neurotoxin A light chain protease. AID 588499. inhibition, % at 10 µM. 360,000 tested, 0.17% active. multiplex microsphere protease substrate cleavage, flow cytometry; in the data active = inhibition above about 30%; inconclusive = no clear call, values can overlap the other calls
Mtb FBA inh conf: Mtb FBA inhibition, confirmed. 5,600 tested, 78% active. inhibition, % at 1 µM. shares compounds with Mtb FBA inh. purified M. tuberculosis FBA, fluorescence read-out
GDH-TPI counter-2: counter-screen for M. tuberculosis FBA inhibitors: GDH-TPI coupled enzyme inhibition | shares compounds with Mtb FBA inh | GDH-TPI coupled enzyme counterscreen, fluorescence | inhibition, % at 1 µM | 5,600 tested, 81% active; in the data active = inhibition above about 10%
GDH-TPI DR: inhibits GDH-TPI coupling enzymes in dose response; shares compounds with Mtb FBA inh; AID 652145; 170 tested, 79% active; GDH-TPI coupled enzyme assay, fluorescence, artifact counterscreen; IC50, µM; call rule not given here
Numbers stand for hits; i = inactive; ? = inconclusive; nt = no result given; + = active, no number. An excerpt weighted towards active compounds, which were near 6.7% of everything screened. Cut-off read from the data, not from the text of the source, unless noted: active = inhibition above about 27%; inactive = the rest.

SMILES | Bead autofluor | Mtb FBA inh | GDH-TPI counter-1 | Anthrax LF inh2 | BoNT F protease | BoNT-A LC inh2 | Mtb FBA inh conf | GDH-TPI counter-2 | others
CC(=O)N/C(=C\c1ccc(F)cc1)C(=O)NC(Cc1c[nH]c2ccccc12)C(=O)O (stereo unspecified) | i | i | i | i | i | i | nt | nt
Cc1ccc(C)c(S(=O)(=O)C(C#N)c2nc3ccccc3nc2N2CCOCC2)c1 (stereo unspecified) | ? | i | i | ? | ? | ? | nt | nt
COc1ccc2c(CN3CCCC3)cc(=O)oc2c1 | i | 36 | nt | i | i | i | i | i | GDH-TPI DR=5.1
Cc1cc(C)n(-c2ncnc3sc4c(c23)CCCC4)n1 | i | i | i | i | i | i | nt | nt
NC(=O)N/N=C/c1ccc2cccc(OCc3ccccc3)c2n1 | i | 57 | i | i | i | i | 173 | 138
c1ccc(-c2nc(-c3nccc4ccccc34)oc2-c2ccccc2)cc1 | i | 62.4 | i | i | i | i | 91.2 | 52.0
COC(CNC(=O)c1cc(C(=O)c2c(-c3c(Cl)cccc3Cl)noc2C)c[nH]1)OC | i | i | i | i | i | i | nt | nt
O=C(Cc1ccc(Cl)cc1Cl)OCC(=O)N1CCCCC1 | i | i | i | i | i | i | nt | nt
COc1ccc2c(c1)CC/C(=C\c1ccc(OC)c(Cn3nc(C)cc3C)c1)C2=O | i | i | i | i | i | i | nt | nt
COC1=Nc2ccccc2N2CCN=C12 | i | 66 | nt | i | i | i | i | i | GDH-TPI DR=3.5
COc1ccccc1NC(=O)Cn1nnc(C(=O)Nc2ccccc2)c1N | i | i | i | i | i | i | nt | nt
COc1ccccc1C=NNC(=O)c1ccncc1 | i | i | i | i | i | i | nt | nt
COc1ccc(S(=O)(=O)NC2CCCCC2)cc1F | i | i | i | i | i | i | nt | nt
CCOC(=O)c1c(C)n(C)c2c1cc(OC(C)=O)c1ccccc12 | i | i | i | i | i | i | nt | nt
CCOC(=O)C(=O)c1c(-c2ccc(C)cc2)nc2ccccn12 | i | i | i | i | i | i | nt | nt
c1ccc2nc3[nH]cnc3nc2c1 | i | 42.0 | i | i | i | i | 154.4 | 101.3
CC1=C(C#N)C(C)C2=C(CC(C)(C)CC2=O)N1 (stereo unspecified) | i | 57.5 | i | i | i | i | 71.3 | 64.7
CCN(CC)CCCNc1nc(C)cc(COC)c1C#N | i | 75.8 | i | i | i | i | 114.4 | 102.6
COc1cc(/C=C/C(=O)Nc2nc3ccc(S(=O)(=O)NC(C)C)cc3s2)cc(OC)c1OC | i | i | i | i | i | i | nt | nt
COc1cccc(NC(=O)CSc2nccn2-c2cccc(OC)c2)c1 | i | i | i | i | i | i | nt | nt
COc1cccc(-c2nc(C(=O)NCCCN3CCOCC3)cc3c2[nH]c2ccccc23)c1 | i | 38 | i | i | i | i | i | i
Cc1csc2ncc(C(=O)NCCc3ccccc3)c(=O)n12 | i | 52 | i | i | i | i | 122 | 104
N#CCCN(C(=O)COc1ccc(F)cc1Br)c1ccccc1F | i | 28 | i | i | i | i | i | i | GDH-TPI DR=i
Cc1cc(N/N=C/c2ccc(N(C)C)cc2)c2ccccc2n1 | i | 28.1 | 31.1 | i | ? | i | + | 167.0
CS(=O)(=O)Nc1ccccc1C(=O)Nc1ccccc1C(=O)N1CCCC1 | i | i | i | i | i | i | nt | nt
SMILES | Bead autofluor | Mtb FBA inh | GDH-TPI counter-1 | Anthrax LF inh2 | BoNT F protease | BoNT-A LC inh2 | Mtb FBA inh conf | GDH-TPI counter-2 | others
COC(=O)Nc1ccc2c(c1)N(C(=O)CCN1CCN3CCCC3C1)c1ccccc1CC2 (stereo unspecified) | i | i | i | i | ? | i | nt | nt
CN(C)CCNC(=O)c1cccc(-c2cccc3nncn23)c1 | i | 70.7 | i | i | i | i | 134.1 | 88.0
COc1ccc(-c2cc(C(F)(F)F)n3ncc(C(=O)NCc4ccco4)c3n2)cc1 | i | 30 | i | i | i | i | 165 | 145
N#Cc1ccc(C(=O)Nc2cc(-c3ccc(F)cc3)nn2-c2ccccc2)cc1 | i | i | i | i | i | i | nt | nt
COc1ccc2nc3oc(C(=O)N4CC(C)CC(C)C4)cc3cc2c1 (stereo unspecified) | i | 55.6 | i | i | i | i | i | i
CC(CC(=O)Nc1ccc(S(=O)(=O)Nc2ncccn2)cc1)c1ccccc1 (stereo unspecified) | i | i | i | i | i | i | nt | nt
